# Measured values from publication PMC5540273 (PLoS ONE, 2017).
# Assays:
# Settings in all cases: concentration: 1 μM, replicates: in singlicate; n = 1
# PDGFRB = tested on: PDGFRB
# PDPK1 = tested on: PDPK1
# PFTAIRE2 = tested on: PFTAIRE2
# PFTK1 = tested on: T1, PFTK1
# T1 construct: gene CDK14
# PHKG1 = tested on: PHKG1
# PHKG2 = tested on: PHKG2
# PIK3C2B = tested on: PIK3C2B
# PIK3C2G = tested on: PIK3C2G
# PIK3CA = tested on: PIK3CA
# PIK3CB = tested on: PIK3CB
# PIK3CD = tested on: PIK3CD
# PIK3CG = tested on: PIK3CG
# PIK4CB = tested on: T2, PIK4CB
# T2 construct: gene PI4KB
# PIKFYVE = tested on: PIKFYVE
# PIM1 = tested on: PIM1
# PIM2 = tested on: PIM2
# PIM3 = tested on: PIM3
# PIP5K1A = tested on: PIP5K1A
# PIP5K1C = tested on: PIP5K1C
# PIP5K2B = tested on: PIP5K2B
# 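Also: KINOMEscan kinase panel screen.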
Structure (SMILES),%Inh (PDGFRB),%Inh (PDPK1),%Inh (PFTAIRE2),%Inh (PFTK1),%Inh (PHKG1),%Inh (PHKG2),%Inh (PIK3C2B),%Inh (PIK3C2G),%Inh (PIK3CA),%Inh (PIK3CB),%Inh (PIK3CD),%Inh (PIK3CG),%Inh (PIK4CB),%Inh (PIKFYVE),%Inh (PIM1),%Inh (PIM2),%Inh (PIM3),%Inh (PIP5K1A),%Inh (PIP5K1C),%Inh (PIP5K2B)
Clc1cc(Nc2ncnc3cc[nH]c23)ccc1OCc1ccccn1,38%,0%,5%,10%,0%,0%,15%,43%,8%,15%,25%,4%,34%,0%,5%,10%,22%,30%,0%,0%
O=C(Nc1n[nH]c2nc(-c3ccco3)c(Br)cc12)c1ccc(CN2CCCC2)cc1.O=C(O)[C@H](O)[C@@H](O)C(=O)O [SB-742352],99.7%,0%,5%,0%,0%,0%,0%,0%,0%,0%,0%,5%,40%,0%,0%,0%,0%,0%,0%,0%
Clc1cccc(-c2nc(Nc3ccncc3)c3ccccc3n2)c1 [GW873004],12%,4%,0%,0%,0%,0%,0%,0%,0%,0%,0%,0%,0%,61%,4%,11%,0%,22%,33%,0%
COc1ccc(NC(=O)c2ccc(-c3cc(-c4nnc(C)o4)ccc3C)cc2)cc1 [GW595885],47%,0%,0%,5%,3%,0%,0%,0%,0%,0%,0%,0%,0%,13%,0%,0%,0%,7%,1%,10%
FC(F)(F)c1ccc(-c2cc(-c3c[nH]nc3-c3ccccn3)ccn2)cc1 [GW599550],30%,5%,20%,19%,0%,21%,0%,0%,3%,0%,0%,1%,0%,22%,19%,0%,51%,18%,74%,17%
Cl.Cl.c1ccc(-c2cc3ccncc3cc2OC2CCNCC2)cc1 [GSK1122999],42%,0%,34%,12%,2%,0%,7%,0%,4%,26%,30%,3%,0%,0%,25%,0%,39%,0%,25%,10%
Cc1cc(N2CCC(NS(=O)(=O)c3ccc(F)cc3)CC2)nc(Nc2cccc(C#N)c2)n1.O=C(O)C(F)(F)F [GSK1653537],0%,15%,10%,9%,17%,0%,0%,6%,0%,2%,0%,15%,10%,0%,25%,9%,0%,0%,0%,6%
CC(=O)Nc1n[nH]c2ncc(-c3ccccc3)cc12 [SB-548492],90%,0%,14%,12%,2%,0%,3%,23%,0%,0%,0%,26%,44%,0%,7%,0%,14%,10%,0%,8%
CNc1nccc(-c2c(-c3ccc(F)cc3)ncn2C2CCN(C)CC2)n1 [SB-222903],17%,0%,0%,0%,0%,0%,0%,0%,0%,0%,0%,0%,0%,9%,1%,0%,0%,36%,0%,0%
Nc1nc(-c2cccnc2)c(-c2ccnc3ccccc23)s1 [GW684083],28%,0%,16%,27%,14%,0%,0%,0%,0%,0%,0%,0%,0%,12%,0%,0%,0%,25%,58%,0%
Cn1ccc2ncnc(Nc3ccc(Oc4cccc(Cl)c4)c(Cl)c3)c21,4%,22%,24%,0%,0%,10%,0%,28%,10%,60%,8%,8%,0%,0%,8%,17%,22%,0%,0%,54%
C[C@@H]1CCN(C(=O)CO)C[C@@H]1N(C)c1ncnc2[nH]ccc12,14%,0%,0%,0%,4%,0%,0%,3%,0%,0%,5%,0%,0%,48%,0%,0%,0%,16%,0%,0%
CCc1nc(-c2cccc(C)c2)c(-c2ccnc(NC(=O)c3ccccc3)c2)s1,0%,0%,17%,10%,0%,0%,14%,49%,0%,29%,44%,0%,62%,1%,0%,0%,0%,15%,0%,64%
Cl.c1ccc(Cn2ncc3cc(Nc4ncnc5ccccc45)ccc32)cc1 [GW273749],0%,0%,20%,14%,0%,0%,16%,0%,0%,7%,0%,3%,0%,0%,0%,0%,1%,0%,11%,10%
Cc1ccc(NC(=O)c2cccc(C#N)c2)cc1-c1ccc(C(=O)Nc2ccncc2)cc1 [GSK1398463],100%,17%,13%,27%,2%,0%,5%,4%,6%,0%,1%,0%,11%,0%,9%,0%,0%,0%,38%,23%
O=C(c1ccc(-c2cc(-c3c[nH]nc3-c3ccccn3)ccn2)cc1)N1CCCC1 [GW792479],4%,0%,6%,0%,0%,19%,0%,5%,0%,0%,0%,0%,4%,19%,100%,21%,8%,0%,14%,0%
O=C(Nc1ccccc1)Nc1ccc(Oc2ccc3nccn3n2)cc1,99%,0%,0%,0%,0%,5%,0%,0%,0%,0%,0%,0%,0%,5%,0%,6%,0%,4%,25%,7%
Fc1cccc(COc2ccc(Nc3ncnc4cc[nH]c34)cc2Cl)c1,25%,4%,17%,12%,0%,7%,32%,17%,0%,32%,17%,9%,12%,0%,26%,13%,34%,0%,0%,16%
OCCOCCn1ccc2ncnc(Nc3ccc(Oc4cccc(Cl)c4)c(Cl)c3)c21,0%,13%,0%,10%,0%,26%,0%,0%,0%,0%,0%,0%,0%,25%,2%,0%,5%,0%,34%,0%
COc1ccc(Nc2nccc(N3CCC(NC(=O)c4cccc(NC(C)=O)c4)C3)n2)cc1 (stereo not drawn) [GSK1379732],20%,10%,17%,36%,0%,1%,0%,0%,0%,9%,0%,0%,0%,0%,0%,0%,0%,49%,70%,12%
Fc1ccc(Nc2nccc(-c3c(-c4ccc(Cl)cc4)nn4ncccc34)n2)cc1F [GW829058],44%,12%,4%,10%,7%,0%,6%,29%,25%,50%,54%,18%,32%,20%,31%,11%,24%,13%,54%,14%
